Measured values as given in the supplement of paper PMC11732987, “Enantioselective OTUD7B fragment discovery through chemoproteomics screening and high-throughput optimisation” (Communications Chemistry, 2025).

Experiments:
Test in all cases: log2 ratio of Biotin-Ahx-Ub-VS probe labelling (fragment/DMSO); higher = less target engagement (more negative = stronger competition), active = hit call of the paper (q ≤ 0.05, log2 ratio ≤ -1)
Settings in all cases: compound concentration: 200 uM; treatment time: 3 h
USP16 = USP16 (UniProt Q9Y5T5)
In short: (§1)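 Labelled DUBs were enriched with NeutrAvidin, digested with LysC and trypsin, and run by diaPASEF LC-MS/MS. The labelling used Biotin-Ahx-Ub-VS at 0.5 µM final for 1 h on HEK293T lysate (495 µg per sample) previously treated in triplicate with fragment at 200 µM or vehicle for 3 h. Values are average log2 fragment/vehicle ratios by unpaired t-test on global-median-normalised Spectronaut quantities of proteins with ≥2 unique peptides.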

USP19 = biological target: T1, USP19 (UniProt O94966)
T1 sequence (whole entry): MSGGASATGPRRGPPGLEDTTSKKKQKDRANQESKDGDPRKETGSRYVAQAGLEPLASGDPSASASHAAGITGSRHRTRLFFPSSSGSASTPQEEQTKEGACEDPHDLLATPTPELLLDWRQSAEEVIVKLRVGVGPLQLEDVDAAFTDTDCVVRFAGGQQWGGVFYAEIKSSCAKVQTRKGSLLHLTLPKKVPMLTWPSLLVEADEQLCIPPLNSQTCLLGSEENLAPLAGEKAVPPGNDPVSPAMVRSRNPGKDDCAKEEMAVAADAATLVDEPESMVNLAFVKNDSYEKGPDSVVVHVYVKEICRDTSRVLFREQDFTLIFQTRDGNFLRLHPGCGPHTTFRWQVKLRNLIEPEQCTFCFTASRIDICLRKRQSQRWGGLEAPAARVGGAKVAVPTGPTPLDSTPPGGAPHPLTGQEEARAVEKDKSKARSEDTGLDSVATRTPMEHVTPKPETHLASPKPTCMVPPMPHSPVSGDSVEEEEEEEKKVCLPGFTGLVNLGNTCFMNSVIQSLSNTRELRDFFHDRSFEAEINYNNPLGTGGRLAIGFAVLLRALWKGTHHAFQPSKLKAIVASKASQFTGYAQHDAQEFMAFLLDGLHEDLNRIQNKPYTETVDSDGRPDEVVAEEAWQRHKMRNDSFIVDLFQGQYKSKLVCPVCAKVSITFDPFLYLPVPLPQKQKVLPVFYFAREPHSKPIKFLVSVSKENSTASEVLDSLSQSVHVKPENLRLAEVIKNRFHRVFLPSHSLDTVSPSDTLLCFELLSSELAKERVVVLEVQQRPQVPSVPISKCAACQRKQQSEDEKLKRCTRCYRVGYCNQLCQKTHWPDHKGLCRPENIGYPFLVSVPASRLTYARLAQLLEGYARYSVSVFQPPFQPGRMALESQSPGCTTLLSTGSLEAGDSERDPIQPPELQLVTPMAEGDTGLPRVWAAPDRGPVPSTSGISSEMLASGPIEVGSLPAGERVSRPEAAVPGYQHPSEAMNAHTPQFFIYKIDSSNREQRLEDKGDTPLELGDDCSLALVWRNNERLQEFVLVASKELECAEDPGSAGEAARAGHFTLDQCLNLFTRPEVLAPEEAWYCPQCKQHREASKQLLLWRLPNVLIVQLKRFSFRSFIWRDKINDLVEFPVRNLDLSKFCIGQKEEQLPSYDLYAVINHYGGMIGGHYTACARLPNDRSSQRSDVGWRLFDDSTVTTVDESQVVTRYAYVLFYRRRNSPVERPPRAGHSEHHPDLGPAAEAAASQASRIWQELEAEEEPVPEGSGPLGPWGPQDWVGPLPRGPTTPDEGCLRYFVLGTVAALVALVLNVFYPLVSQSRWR
In short: as §1

USP24 = USP24 (UniProt Q9UPU5)
In short: as §1

USP25 = biological target: T2, USP25 (UniProt Q9UHP3)
T2 sequence (whole entry): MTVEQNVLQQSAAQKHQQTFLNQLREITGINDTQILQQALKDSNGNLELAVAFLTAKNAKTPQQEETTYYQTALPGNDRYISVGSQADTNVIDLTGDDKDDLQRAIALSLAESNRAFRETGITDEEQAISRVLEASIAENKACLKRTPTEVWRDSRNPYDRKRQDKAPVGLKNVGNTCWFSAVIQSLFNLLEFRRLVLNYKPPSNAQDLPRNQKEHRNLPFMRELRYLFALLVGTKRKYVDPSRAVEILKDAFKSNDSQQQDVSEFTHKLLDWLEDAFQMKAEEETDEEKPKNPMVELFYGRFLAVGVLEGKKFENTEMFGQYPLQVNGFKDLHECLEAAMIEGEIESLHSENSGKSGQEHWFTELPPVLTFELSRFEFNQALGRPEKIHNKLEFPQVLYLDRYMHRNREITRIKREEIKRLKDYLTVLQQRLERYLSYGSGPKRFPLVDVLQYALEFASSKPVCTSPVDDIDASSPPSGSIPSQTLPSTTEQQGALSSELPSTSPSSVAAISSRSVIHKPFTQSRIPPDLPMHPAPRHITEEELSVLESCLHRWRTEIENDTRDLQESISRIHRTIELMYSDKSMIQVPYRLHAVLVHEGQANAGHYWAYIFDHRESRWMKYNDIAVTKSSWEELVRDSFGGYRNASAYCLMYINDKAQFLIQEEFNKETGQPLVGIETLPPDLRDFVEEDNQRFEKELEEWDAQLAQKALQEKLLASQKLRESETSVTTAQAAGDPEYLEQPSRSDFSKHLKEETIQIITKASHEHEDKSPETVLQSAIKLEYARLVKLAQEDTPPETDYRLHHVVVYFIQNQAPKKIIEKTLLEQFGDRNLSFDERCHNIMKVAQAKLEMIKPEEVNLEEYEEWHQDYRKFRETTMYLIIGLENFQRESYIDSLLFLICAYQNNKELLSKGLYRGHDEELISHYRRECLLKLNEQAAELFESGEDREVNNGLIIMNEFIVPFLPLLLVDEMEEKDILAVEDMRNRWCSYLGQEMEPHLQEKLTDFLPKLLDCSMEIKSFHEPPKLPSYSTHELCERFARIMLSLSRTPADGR
In short: as §1

USP28 = biological target: T3, USP28 (UniProt Q96RU2)
T3 sequence (whole entry): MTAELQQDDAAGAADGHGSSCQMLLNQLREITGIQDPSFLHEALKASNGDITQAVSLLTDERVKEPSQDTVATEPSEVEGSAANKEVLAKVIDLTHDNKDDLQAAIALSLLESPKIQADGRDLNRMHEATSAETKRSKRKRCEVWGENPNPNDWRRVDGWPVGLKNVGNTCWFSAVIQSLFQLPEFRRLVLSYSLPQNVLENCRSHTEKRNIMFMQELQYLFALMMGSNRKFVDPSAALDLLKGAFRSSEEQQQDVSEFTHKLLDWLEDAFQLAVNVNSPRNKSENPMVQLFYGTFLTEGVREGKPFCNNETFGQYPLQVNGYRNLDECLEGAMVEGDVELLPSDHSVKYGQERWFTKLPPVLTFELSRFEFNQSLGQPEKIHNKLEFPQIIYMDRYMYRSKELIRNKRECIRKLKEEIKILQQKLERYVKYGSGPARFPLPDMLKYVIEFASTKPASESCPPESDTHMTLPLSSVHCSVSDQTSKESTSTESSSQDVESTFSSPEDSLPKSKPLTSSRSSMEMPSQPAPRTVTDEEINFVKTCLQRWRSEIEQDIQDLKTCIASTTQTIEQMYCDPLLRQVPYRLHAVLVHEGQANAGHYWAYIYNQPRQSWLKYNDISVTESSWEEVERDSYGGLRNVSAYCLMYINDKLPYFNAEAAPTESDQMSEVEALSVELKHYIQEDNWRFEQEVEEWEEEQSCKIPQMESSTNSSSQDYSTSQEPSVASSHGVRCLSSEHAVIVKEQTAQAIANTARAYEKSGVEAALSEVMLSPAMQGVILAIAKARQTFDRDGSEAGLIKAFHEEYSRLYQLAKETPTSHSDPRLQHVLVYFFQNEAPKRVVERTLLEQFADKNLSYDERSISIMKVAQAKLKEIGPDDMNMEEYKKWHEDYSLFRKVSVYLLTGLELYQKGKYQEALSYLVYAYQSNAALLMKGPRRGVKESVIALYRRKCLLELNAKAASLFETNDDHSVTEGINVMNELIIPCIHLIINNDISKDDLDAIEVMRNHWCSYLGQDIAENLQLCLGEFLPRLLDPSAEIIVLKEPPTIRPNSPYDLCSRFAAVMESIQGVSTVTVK
In short: as §1

Measured: log2 ratio of Biotin-Ahx-Ub-VS probe labelling

Chain of USP16 (Q9Y5T5 whole entry, looked up, the tested form may be a part): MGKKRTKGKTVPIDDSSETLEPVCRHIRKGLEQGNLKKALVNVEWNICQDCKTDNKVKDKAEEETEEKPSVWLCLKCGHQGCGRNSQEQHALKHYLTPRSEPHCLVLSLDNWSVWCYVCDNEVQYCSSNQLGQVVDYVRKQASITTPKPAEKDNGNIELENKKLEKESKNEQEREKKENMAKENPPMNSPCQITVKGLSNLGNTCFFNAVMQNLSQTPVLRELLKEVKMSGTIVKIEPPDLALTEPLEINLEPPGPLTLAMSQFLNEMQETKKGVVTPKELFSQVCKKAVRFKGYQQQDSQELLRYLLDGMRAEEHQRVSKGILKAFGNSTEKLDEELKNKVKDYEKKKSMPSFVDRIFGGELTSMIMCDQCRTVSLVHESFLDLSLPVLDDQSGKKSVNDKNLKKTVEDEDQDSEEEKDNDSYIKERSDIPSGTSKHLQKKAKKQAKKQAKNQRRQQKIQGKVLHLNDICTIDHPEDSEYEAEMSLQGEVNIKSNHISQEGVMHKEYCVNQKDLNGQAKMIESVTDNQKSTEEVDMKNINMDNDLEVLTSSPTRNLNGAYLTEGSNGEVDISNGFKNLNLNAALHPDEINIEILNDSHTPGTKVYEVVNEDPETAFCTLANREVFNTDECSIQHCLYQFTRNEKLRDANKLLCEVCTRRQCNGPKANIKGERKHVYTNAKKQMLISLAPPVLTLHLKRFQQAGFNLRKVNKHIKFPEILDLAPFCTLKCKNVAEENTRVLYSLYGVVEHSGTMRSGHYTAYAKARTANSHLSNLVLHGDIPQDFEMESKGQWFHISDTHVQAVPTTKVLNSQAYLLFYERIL
Chain of USP24 (Q9UPU5 whole entry): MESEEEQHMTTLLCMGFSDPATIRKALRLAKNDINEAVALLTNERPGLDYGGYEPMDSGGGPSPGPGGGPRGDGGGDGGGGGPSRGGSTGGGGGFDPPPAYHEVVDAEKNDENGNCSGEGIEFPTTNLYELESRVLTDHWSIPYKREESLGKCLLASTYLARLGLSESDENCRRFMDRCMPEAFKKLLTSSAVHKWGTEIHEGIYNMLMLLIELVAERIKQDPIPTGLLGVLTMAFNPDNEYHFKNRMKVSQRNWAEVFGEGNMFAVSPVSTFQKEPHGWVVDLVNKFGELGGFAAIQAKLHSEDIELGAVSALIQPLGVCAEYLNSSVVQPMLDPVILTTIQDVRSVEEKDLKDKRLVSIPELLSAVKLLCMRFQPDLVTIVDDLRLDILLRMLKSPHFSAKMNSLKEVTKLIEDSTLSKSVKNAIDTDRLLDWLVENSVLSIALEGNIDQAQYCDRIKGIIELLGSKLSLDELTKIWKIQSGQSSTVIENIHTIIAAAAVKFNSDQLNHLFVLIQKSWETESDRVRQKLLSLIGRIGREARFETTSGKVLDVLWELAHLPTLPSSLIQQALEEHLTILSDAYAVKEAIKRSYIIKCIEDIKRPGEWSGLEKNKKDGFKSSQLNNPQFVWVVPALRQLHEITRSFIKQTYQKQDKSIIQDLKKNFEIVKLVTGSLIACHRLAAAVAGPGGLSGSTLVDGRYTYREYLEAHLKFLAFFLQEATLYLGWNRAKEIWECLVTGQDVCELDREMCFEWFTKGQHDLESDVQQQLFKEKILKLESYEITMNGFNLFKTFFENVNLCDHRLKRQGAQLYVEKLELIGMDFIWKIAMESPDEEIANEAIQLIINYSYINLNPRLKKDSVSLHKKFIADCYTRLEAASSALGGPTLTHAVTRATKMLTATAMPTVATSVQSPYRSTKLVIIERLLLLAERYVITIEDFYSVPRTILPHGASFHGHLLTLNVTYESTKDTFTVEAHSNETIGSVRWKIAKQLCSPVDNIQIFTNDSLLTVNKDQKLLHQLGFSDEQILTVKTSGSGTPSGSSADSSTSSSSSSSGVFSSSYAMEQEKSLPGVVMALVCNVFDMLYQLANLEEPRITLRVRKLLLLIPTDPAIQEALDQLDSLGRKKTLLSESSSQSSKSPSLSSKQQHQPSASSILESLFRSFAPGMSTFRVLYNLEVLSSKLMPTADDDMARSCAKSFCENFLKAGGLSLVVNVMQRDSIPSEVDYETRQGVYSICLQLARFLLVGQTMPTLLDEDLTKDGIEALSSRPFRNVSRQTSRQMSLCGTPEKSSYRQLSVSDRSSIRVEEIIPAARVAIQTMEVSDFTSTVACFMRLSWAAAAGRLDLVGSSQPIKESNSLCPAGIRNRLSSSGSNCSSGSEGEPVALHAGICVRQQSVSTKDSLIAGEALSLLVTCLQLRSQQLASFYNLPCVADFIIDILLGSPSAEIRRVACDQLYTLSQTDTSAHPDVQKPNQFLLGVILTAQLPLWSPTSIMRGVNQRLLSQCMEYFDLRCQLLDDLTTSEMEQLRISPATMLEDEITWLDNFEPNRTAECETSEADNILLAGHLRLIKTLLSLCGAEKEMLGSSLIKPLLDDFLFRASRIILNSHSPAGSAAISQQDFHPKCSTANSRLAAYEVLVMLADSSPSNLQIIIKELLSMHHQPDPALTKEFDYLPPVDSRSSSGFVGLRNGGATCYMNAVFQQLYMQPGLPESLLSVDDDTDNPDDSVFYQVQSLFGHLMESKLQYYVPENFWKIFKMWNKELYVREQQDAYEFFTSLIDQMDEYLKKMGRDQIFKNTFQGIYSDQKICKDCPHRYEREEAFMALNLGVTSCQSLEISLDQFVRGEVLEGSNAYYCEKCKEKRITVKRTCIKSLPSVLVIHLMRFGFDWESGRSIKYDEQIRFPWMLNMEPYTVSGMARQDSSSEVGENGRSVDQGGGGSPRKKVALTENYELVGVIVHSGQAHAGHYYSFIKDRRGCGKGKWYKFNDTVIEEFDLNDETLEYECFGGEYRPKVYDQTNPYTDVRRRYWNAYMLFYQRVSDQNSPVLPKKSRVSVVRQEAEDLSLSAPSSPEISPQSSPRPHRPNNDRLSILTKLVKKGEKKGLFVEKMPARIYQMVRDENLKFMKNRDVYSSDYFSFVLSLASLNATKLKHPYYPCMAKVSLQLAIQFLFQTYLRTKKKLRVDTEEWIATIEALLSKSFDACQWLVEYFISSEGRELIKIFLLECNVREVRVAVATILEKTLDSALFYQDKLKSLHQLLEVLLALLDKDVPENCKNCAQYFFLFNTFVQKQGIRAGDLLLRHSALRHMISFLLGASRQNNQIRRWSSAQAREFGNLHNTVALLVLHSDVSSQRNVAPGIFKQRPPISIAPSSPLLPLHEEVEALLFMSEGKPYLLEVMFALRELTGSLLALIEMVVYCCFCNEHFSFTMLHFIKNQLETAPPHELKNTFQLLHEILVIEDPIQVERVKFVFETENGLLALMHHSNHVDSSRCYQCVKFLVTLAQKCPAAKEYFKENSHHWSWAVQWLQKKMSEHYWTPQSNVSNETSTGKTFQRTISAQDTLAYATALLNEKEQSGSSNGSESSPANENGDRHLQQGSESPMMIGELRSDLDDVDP

O=C(CCl)NC1CCCCNC1=O (stereo not given)
inactive: USP16 -0.792 | USP19 -0.125 | USP24 -0.299 | USP25 -0.212 | USP28 -0.482
